PubChem BioAssay
Records with an inconclusive call do not appear. The source made the active and inactive calls.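 Rule for the calls, unless noted: active = viability at or below 30% in both replicate assays; inconclusive = viability at or below 30% in just one of the two assays; inactive = the rest.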

Legend:
[1] = reducers of endogenous Her2 protein level, primary screen, SKBR3 breast tumor cells, AlphaScreen, ATP viability (AID 461;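 active = Her2 level under about 52% in both replicate screens, with viability over 70% of control, limit read from the data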;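 for Her2 level: lower value means less Her2 protein in the cells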;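 for viability: percent of carrier control wells set as 100% viability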); details: 18-24 h, measured here: SKBR3 viability, ATP luminescence, at 10 µM
[2] = target: Receptor tyrosine-protein kinase erbB-2 (Homo sapiens) (UniProt P04626); assay: as above; details: 18-24 h, at 10 µM, stronger effect = lower value
Chain of Receptor tyrosine-protein kinase erbB-2 (Homo sapiens) (P04626 whole entry, looked up): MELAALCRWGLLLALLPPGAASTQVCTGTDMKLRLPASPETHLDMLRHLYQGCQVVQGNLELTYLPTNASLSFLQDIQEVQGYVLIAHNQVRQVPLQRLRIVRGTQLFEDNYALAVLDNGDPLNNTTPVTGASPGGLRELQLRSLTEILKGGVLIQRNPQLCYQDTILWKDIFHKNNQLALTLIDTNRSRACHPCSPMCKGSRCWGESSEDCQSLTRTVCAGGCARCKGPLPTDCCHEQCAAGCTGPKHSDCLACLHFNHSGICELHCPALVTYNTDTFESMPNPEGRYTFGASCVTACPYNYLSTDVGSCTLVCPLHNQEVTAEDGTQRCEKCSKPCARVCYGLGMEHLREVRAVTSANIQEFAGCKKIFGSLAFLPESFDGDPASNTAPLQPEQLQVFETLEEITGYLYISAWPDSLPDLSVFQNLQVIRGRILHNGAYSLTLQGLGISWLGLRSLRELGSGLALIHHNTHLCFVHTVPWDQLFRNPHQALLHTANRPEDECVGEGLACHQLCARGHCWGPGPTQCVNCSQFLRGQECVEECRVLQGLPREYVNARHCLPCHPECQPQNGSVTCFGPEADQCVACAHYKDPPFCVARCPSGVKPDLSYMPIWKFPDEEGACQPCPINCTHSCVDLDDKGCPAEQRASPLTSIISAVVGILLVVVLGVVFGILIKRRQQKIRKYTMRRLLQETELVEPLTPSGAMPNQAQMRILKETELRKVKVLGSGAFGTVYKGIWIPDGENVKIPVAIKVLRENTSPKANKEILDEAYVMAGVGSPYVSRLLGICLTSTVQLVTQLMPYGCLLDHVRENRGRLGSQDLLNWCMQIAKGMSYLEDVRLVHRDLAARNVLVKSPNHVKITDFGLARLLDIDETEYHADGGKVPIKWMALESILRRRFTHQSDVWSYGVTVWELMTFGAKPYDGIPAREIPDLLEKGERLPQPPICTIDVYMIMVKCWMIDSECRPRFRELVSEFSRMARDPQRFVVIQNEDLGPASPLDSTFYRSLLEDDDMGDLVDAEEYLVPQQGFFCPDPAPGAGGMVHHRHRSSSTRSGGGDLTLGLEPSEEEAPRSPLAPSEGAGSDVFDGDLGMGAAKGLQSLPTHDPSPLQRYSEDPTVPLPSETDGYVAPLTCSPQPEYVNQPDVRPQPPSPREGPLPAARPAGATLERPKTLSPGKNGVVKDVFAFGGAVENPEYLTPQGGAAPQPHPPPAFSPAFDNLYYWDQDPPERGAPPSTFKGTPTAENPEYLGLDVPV

[3] = SK-BR-3 cell growth inhibitors, pilot screen, 24 h, human (AID 572;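 active = viability at or below 10% of carrier control in both of two separate runs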;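 note: compound exposure lasted between 18 and 24 h rather than exactly 24 h; 100% = carrier-treated control wells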); details: SK-BR-3 viability, CellTiter-Glo luminescence, at 10 µM, stronger effect = lower value
[4] = HUVEC growth inhibition – cell-based, human, primary screen (AID 575); details: HUVEC proliferation, CellTiter-Glo luminescence, 72 h; at 10 µM; stronger effect = lower value;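 note: 100% = median of untreated cell wells with 0.1% DMSO on each plate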
[5] = growth inhibitors of H69AR lung tumor, primary screen, human, duplicate replicates (AID 580;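 active = viability at or under a set limit in both replicates, limit being median viability minus 3 SD, cut at about 48% in these data, passing the limit was not always enough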;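 note: 100% = mean luminescence of untreated wells and 0% = no signal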); details: H69AR lung tumor cells viability, ATP luminescence, 72 h; at 10 µM; stronger effect = lower value
[6] = reversal of MRP1-mediated doxorubicin resistance, pilot screen, H69AR cells, doxorubicin co-treatment (AID 601;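 active = viability loss from added drug above about 55%, and viability with drug at most 40%, in both replicates, limit read from the data, passing the limit was not always enough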); details: CellTiter-Glo, 72 h, at 10 µM; for differential viability (reversal): stronger effect = higher value
[7] = viability gain of MRP-1-high H69AR cells under doxorubicin, pilot screen, MRP-1 activator project, CellTiter-Glo, duplicate (AID 807;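 active = viability increase at or above a cutoff of the median across tested compounds plus 3 SD, cut at about 8.5% in these data, passing the limit was not always enough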;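 note: compound pretreatment 18-22 h then 72 h combined with doxorubicin; 0% = doxorubicin alone and 100% = vehicle without doxorubicin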); details: H69AR viability with doxorubicin, CellTiter-Glo luminescence; at 10 µM; stronger effect = higher value
[8] = growth suppression of beta-catenin knockout HCT116, pilot screen, human colon tumor cells (AID 823;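 active = cell viability at or below a set limit in both duplicate runs, the limit being the all-compound median minus 4 SD, cut at about 23% in these data, passing the limit was not always enough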;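 note: 0% = wells killed by 20 µM Hyamine and 100% = untreated DMSO cell wells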); details: CellTiter-Glo, 60 h, at 10 µM, stronger effect = lower value
[9] = growth suppression of PTEN-deleted HCT116, pilot screen, cell-based, HCT116 clonal line, CellTiter-Glo (AID 824;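 active = viability at or below 27.92% in each of two runs, the all-compound median minus 4 SD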;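 note: 0% = 20 µM Hyamine control and 100% = vehicle cell control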); details: 60 h, at 10 µM, stronger effect = lower value
[10] = inhibitors of the yeast RAM network, pilot screen, dse1pr::URA3 reporter, 5-FOA selection (AID 869;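 active = inhibition over a set limit, the all-compound mean plus 3 SD, in both replicate runs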;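 note: 0% = DMSO wells with no growth and 100% = 10 µM 1-NA-PP1 with full growth; RAM network block rescues cells from 5-FOA so hits raise OD615 growth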); details: S. cerevisiae dse1pr::URA3 5-FOA growth, OD615, 2 d; at 10 µM; stronger effect = higher value; strain carries analog-sensitive mutant Cbk1 kinase
[11] = RAM signaling pathway blockade in yeast – S. cerevisiae, Pdr1DBD-CYC8 efflux-inhibited sensitized strain, primary screen (AID 1298;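 active = RAM network inhibition above 8.4% in each of two replicates, 3 SD over the compound average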;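 note: 0% = DMSO untreated cells without growth and 100% = 10 µM 1-NA-PP1 full growth; higher means more yeast growth rescued from 5-FOA killing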); details: S. cerevisiae cbk1-as DSE1-URA3 strain, 5-FOA growth OD615, 2 d; at 50 µM; stronger effect = higher value
[12] = Restrictive medium S. cerevisiae growth inhibition, OD615, pilot screen of yeast lifespan reduction project, restrictive growth control (AID 706;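 active = growth inhibition above a set limit, 3 SD over mean compound inhibition, in both replicates, cut at about 43% in these data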;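 note: modified DeaD lifespan yeast strain shifted to restrictive glucose medium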); details: OD615, 48 h, at 10 µM, stronger effect = higher value
[13] = H69AR cells + 2 uM doxorubicin, measured here: viability with 2 uM doxorubicin, stronger effect = lower value
[14] = H69AR cells, compound alone cytotoxicity

CS(=O)(=O)Nc1ccc([N+](=O)[O-])cc1Oc1ccccc1
viability [1]: 118% | Her2 level [2]: 103% (inactive) | viability [3]: 118% (inactive) | viability [4]: 106% (inactive) | viability [5]: 108% (inactive) | differential viability (reversal) ([6]; H69AR cells + 2 uM doxorubicin): 10.3% (inactive) | viability [6, 13]: 97.6% | viability [6, 14]: 108%

CCN(CC)CCNC(=O)c1ccc(N)cc1
viability [1]: 97.5% | Her2 level [2]: 136% (inactive) | viability [3]: 97.5% (inactive) | viability [4]: 99.2% (inactive) | viability [5]: 88.1% (inactive) | differential viability (reversal) ([6]; H69AR cells + 2 uM doxorubicin): -10.7% (inactive) | viability [6, 13]: 98.8% | viability [6, 14]: 88.1%

O=C(O)CCC(=O)Nc1ccc(S(=O)(=O)Nc2nccs2)cc1
viability [1]: 122% | Her2 level [2]: 98.5% (inactive) | viability [3]: 122% (inactive) | viability [4]: 75.4% (inactive) | viability [5]: 94.4% (inactive) | differential viability (reversal) ([6]; H69AR cells + 2 uM doxorubicin): -2.46% (inactive) | viability [6, 13]: 96.9% | viability [6, 14]: 94.4%

Cc1cccc(C)c1NC(=O)C1CCCCN1C (centres undefined)
viability [1]: 108% | Her2 level [2]: 101% (inactive) | viability [3]: 108% (inactive) | viability [4]: 104% (inactive) | viability [5]: 99.7% (inactive) | differential viability (reversal) ([6]; H69AR cells + 2 uM doxorubicin): 12% (inactive) | viability [6, 13]: 87.7% | viability [6, 14]: 99.7%

CCCOc1ccc(C(=O)Nc2cc(-c3nn4c(C)nnc4s3)ccc2C)cc1
viability increase [7]: -3.69% (inactive) | viability [8]: 101% (inactive) | viability [9]: 92.9% (inactive) | inhibition [10]: 1.7% (inactive) | RAM network inhibition [11]: 3.75% (inactive)

c1cn2cc(-c3ccc4c(c3)OCO4)nc2s1
viability increase [7]: 1.35% (inactive) | viability [8]: 99.7% (inactive) | viability [9]: 90.7% (inactive) | inhibition [10]: 1.96% (inactive) | RAM network inhibition [11]: 0.64% (inactive)

CCOc1ccc2nc(S(N)(=O)=O)sc2c1
viability [1]: 127% | Her2 level [2]: 92% (inactive) | viability [3]: 127% (inactive) | viability [4]: 59% (inactive) | viability [5]: 67.6% (inactive) | differential viability (reversal) ([6]; H69AR cells + 2 uM doxorubicin): 7.23% (inactive) | viability [6, 13]: 60.4% | viability [6, 14]: 67.6%

CC(C)Sc1nc(O)c(Cc2ccccc2)c(=O)[nH]1
growth inhibition [12]: -0.8% (inactive) | viability increase [7]: -0.54% (inactive) | viability [8]: 104% (inactive) | inhibition [10]: 2.81% (inactive) | RAM network inhibition [11]: 6.91% (inactive)

C[C@]12CC[C@@H]3c4ccc(OS(=O)(=O)O)cc4CC[C@H]3[C@@H]1CCC2=O
viability [1]: 87% | Her2 level [2]: 108% (inactive) | viability [3]: 87% (inactive) | viability [4]: 99.6% (inactive)
